Consider 13 compounds from PubChem BioAssay (NCATS).

Results filed as inconclusive are left out. Where a call stands in place of a potency, no number is given. Calls of active or inactive are those of the source. The call rests on the fitted dose curve; in most records, active means well fitted inhibition curve with a large enough effect; inconclusive means small, poorly fitted or top-dose-only effect, or effect the other way; inactive means flat fitted curve, though single readings scatter.
Potency means the concentration at half of the fitted maximal effect.

This test is described as follows: Quantitative high throughput screen for delayed death inhibitors of the malarial parasite plastid, 48 hour incubation (AID 488752). Further: nearly all actives have a fitted effect of over 65% in size. The following applies: Plasmodium falciparum growth; series mostly up to 28.7 µM. An excerpt: NIH Molecular Libraries Probe Production Network [MLPCN]
NIH Chemical Genomics Center [NCGC]
Assay Provider: David Fidock and Eric Ekland, Columbia University
The goal of this screen is to discover new antimalarial compounds that act by inhibiting the development of the apicoplast in the malarial parasite Plasmodium falciparum. The biochemical processes that make this organelle essential for erythrocytic stage parasites are not well understood. However, antibiotics, such as azithromycin and tetracycline, which target the apicoplast translational machinery, have a potent antimalarial effect.
We have developed a cell-based assay that measures parasite growth based on the expression of an integrated copy of a firefly luciferase reporter. To detect small molecules that cause this 'delayed death' phenotype, erythrocytes infected with the luciferase-expressing parasites were incubated with compounds for either one or two generations, corresponding to 48 and 96 hours, respectively. Compounds that inhibit parasite growth in the second generation, but not the first, should be enriched in antimalarials that target the apicoplast. Growth inhibition is detected by a decrease in luciferase activity
Four microliters of culture medium (RPMI 1640 with 0.5% w/v Albumax (GIBCO), 24 mM sodium bicarbonate and 10 ug/mL gentamycin) were dispensed by a Multi-drop Combi into white solid 1536-well plates (Grenier) and 23 nL compound was added by a pin tool. Four microliters of infected erythrocytes (2% hematocrit, 0.1% parasitemia final concentration) in culture medium were dispensed and the plates incubated for 48 hours at 37 C in 5% CO2. Two microliters of luciferase detection reagent was added and luminescence was detected by a ViewLux (PerkinElmer) reader
On to `CC(=O)SC1CC2=CC(=O)CC[C@]2(C)C2CC[C@@]3(C)[C@@H](CC[C@@]34CCC(=O)O4)C12` (stereo partly drawn), for which the Potency result was “inactive”.
With `COc1cc2c(cc1O)CCC1C2CC[C@]2(C)[C@@H](O)CC[C@@H]12` (stereo partly drawn), the Potency entry is “inactive”.
Regarding `C[C@H]1c2cccc(O)c2C(O)=C2C(=O)[C@]3(O)C(O)=C(C(N)=O)C(=O)C(N(C)C)[C@@H]3[C@@H](O)C21` (stereo partly drawn), the Potency is 6570 nM (active).
`CC(=O)O[C@]1(C(C)=O)CC[C@H]2C3C=C(Cl)C4=CC(=O)[C@@H]5C[C@H]5[C@]4(C)C3CC[C@@]21C` (stereo partly drawn): the Potency was 9280 nM (active).
With `C=C[C@@H]1CN2CC[C@@H]1C[C@@H]2[C@H](O)c1ccnc2ccc(OC)cc12` the figure was 26.2 nM (active); with `Nc1nc(Cl)nc2c1ncn2[C@@H]1O[C@H](COP(=O)(O)OP(=O)(O)OP(=O)(O)O)[C@H](O)[C@H]1O`, “inactive”; with `Cc1cc(N)c2ccccc2[n+]1CCCCCCCCCCCCCC[n+]1c(C)cc(N)c2ccccc21`, 1470 nM (active).
With `O=S(=O)(O)C1CCNCC1` the entry was “inactive”; with `C[C@]12C[C@H](O)C3[C@@H](CCC4=CC(=O)CC[C@@]43C)[C@@H]1CC[C@@H]2C(=O)CO` (stereo partly drawn), “inactive”; with `CCCCN1CCC(COC(=O)c2cc(Cl)c(N)c3c2OCCO3)CC1`, “inactive”.
With `CC[C@H](C)C(=O)O[C@H]1CCC=C2C=C[C@H](C)[C@H](CC[C@@H]3C[C@H](O)CC(=O)O3)C21` (stereo partly drawn) the entry was “inactive”; with `Cc1c(C)c2c(c(C)c1O)CCC(C)(CN1CCN(c3cc(N4CCCC4)nc(N4CCCC4)n3)CC1)O2` (stereo not drawn), 1850 nM (active); with `C#C[C@]1(O)CC[C@H]2C3CCC4=Cc5oncc5CC4(C)C3CCC21C` (stereo partly drawn), “inactive”.
